# Where “and” joins values, the source holds several entries; their conditions need not be identical. Equal values may be shown once. About 700 (0.21%) of roughly 330,000 compounds were called active. This is one part of a sample in which actives are shown more often than they occur. A number with no mark means an inactive call.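 Rule for the calls: active = OD600 absorbance below the run mean of sample wells minus 3.6 SD, in any replicate (cut at about 0.56 in these data); inactive = the rest.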
# Assay: antibacterial activity against Escherichia coli – OD600, primary screen (AID 1053175)
# Conditions: Escherichia coli growth, OD600, 23 h; stronger effect = lower value
row,SMILES,OD600 absorbance
1,CCNS(=O)(=O)c1ccc(NC(=O)Nc2cccc(C(F)(F)F)c2)cc1,0.51 (active)
2,COc1ccc(C=C2N=C(SC)NC2=O)cc1,0.705
3,CSc1nsc(NC(=O)Nc2ccccc2)n1,0.445 (active)
4,CN1CCN(CCC(=O)NN=Cc2cc([N+](=O)[O-])ccc2O)CC1,0.633
5,COc1ccc(/C=C(\NC(=O)c2ccccc2)C(=O)NN=Cc2cccnc2)cc1,0.669
6,CC(=NNC(=O)c1ccccc1[N+](=O)[O-])c1c(O)cc(C)oc1=O,0.635
7,c1ccc(N=C2N=C(Nc3ccccn3)c3ccccc32)nc1,0.705
8,CC1CC2OC(=O)[C@]3(C)C2C(OC3(C)O)[C@]2(C)C(=O)C=CC12 (some centres not stated),0.679
9,COC(=O)C1CC2CCC(O)CC2N1Cc1ccc(C(F)(F)F)cc1 (configuration not stated),0.627 and 0.652
10,Cc1c(C=O)c2ccccc2n1CC(=O)O,0.701
11,CCN=c1scc(C)n1N=Cc1cc(Br)c(O)c(OC)c1,0.689
12,O=C(O)c1cc2c(o1)CCCC2=NO,0.711
13,Cc1cc(C)nc(NN=Cc2ccccc2OCc2ccccc2)n1,0.638
14,O=C(CC=NOCc1ccc([N+](=O)[O-])cc1)Nc1ccc(Br)cc1,0.631
15,CCOC(=O)C1C2COc3ccc(Cl)cc3C2N2C(=O)c3ccc(C)cc3NC(=O)[C@@]12C (some centres not stated),0.705
16,O=Cc1c(Nc2ccccc2Cl)nc2ccccn2c1=O,0.678
17,Cc1ccccc1C(=O)ON=C1CCS(=O)(=O)c2sccc21,0.706
18,Cc1cc(C)c(C)c(OCC(=O)ON=C(N)c2ccccn2)c1,0.733
19,Clc1cccc(Cl)c1C=NNc1nccs1,0.705

row,SMILES,OD600 absorbance
1,CCn1cc(C(=O)NCCO)c(=O)c2cc(F)c(N3CCN(C)CC3)cc21,0.0485 (active)
2,COc1c(N2CCN(C(=S)Nc3ccccc3F)C(C)C2)c(F)cc2c(=O)c(C(=O)O)cn(C3CC3)c12 (configuration not stated),0.071 (active)
3,CCNC(=S)NN=C(C)c1cc2ccccc2o1,0.669
4,O=[N+]([O-])c1ccc(C=NN2CCN(c3ccc(Cl)cc3)CC2)cc1,0.805
5,COc1ccc(C(=O)NN=C(c2ccccc2)c2ccccn2)cc1,0.68
6,C=CCN1c2ccccc2[C@]23CC(C(=O)OC)N(C(=O)c4cc(C)oc4C)C2=NC(C(=O)OC)=C(C(=O)OC)C13 (some centres not stated),0.651
7,CCCC(CNC(CNC)C(C)O)NCCc1ccc(OC)cc1 (configuration not stated),0.679
8,O=C(NN=C1CC(c2ccccc2)Oc2ccccc21)c1ccc(O)cc1 (configuration not stated),0.541
9,O=C(NN=Cc1cccn1-c1cccc(C(=O)O)c1)Nc1ccccc1,0.627
10,Cc1[nH]c2ccccc2c1C=NNC(=S)NC(C)C,0.649
11,C=CCSc1nsc(NC(=O)Nc2cccc(C(C)=O)c2)n1,0.61
12,Cc1cc([N+](=O)[O-])cc(C)c1OCC(=O)NN=Cc1ccc(OC(=O)c2ccccc2Br)cc1,0.708
13,CC(=NNC(=O)c1ccc(F)cc1)c1ccccn1,0.506 (active)
14,O=C(O)CC1c2cc(F)ccc2S(=O)(=O)N1Cc1ccccc1 (configuration not stated),0.672
15,CCCCNC(=O)c1cn(CC)c2cc(N3CCN(C(=O)c4ccco4)CC3)c(F)cc2c1=O,0.458 (active)
16,S=c1[nH]nc(-c2ccncc2)n1N=Cc1cccc2ccccc12,0.739
17,Fc1ccc(N2CCN(Cc3cnc(Oc4ccc(Br)cc4)s3)CC2)cc1,0.726
18,CS(=O)(=O)N(CC(=O)Nc1ccc(Cl)c(Cl)c1)C1CCCCC1,0.703
19,O=C(O)c1cc(O)c2c(c1)C(C1c3cc(C(=O)O)cc(O)c3C(=O)c3c(OC4OC(CO)C(O)C(O)C4O)cccc31)c1cccc(OC3OC(CO)C(O)C(O)C3O)c1C2=O (configuration not stated),0.667

row,SMILES,OD600 absorbance
1,O=C(CO)NN=Cc1cccc(Cl)c1Cl,0.595
2,CCOc1cc(C=NNc2ncnc(Cl)c2N)ccc1O,0.682
3,Cc1occc1C(=O)NN=Cc1cccc2ccccc12,0.677
4,Cc1cccc(NC(=O)c2ccc([N+](=O)[O-])o2)c1,0.475 (active)
5,O=C(NN=C/C(Br)=C\c1ccccc1)c1n[nH]c2c1CCC2,0.619
6,COc1cc(C=NNC(=O)c2ccc(=O)[nH]n2)cc(OC)c1OC,0.774
7,O=C(O)c1ccc(NN=Cc2ccc(-c3ccc(Cl)cc3Cl)o2)cc1,0.671
8,O=C(Nc1ccccc1C(=O)NN=Cc1ccncc1)c1ccccc1,0.706
9,Clc1c(OCCCn2ccnc2)ccc2ccccc12,0.49 (active)
10,COC(=O)Oc1ccc(C=NNC(=O)CN(c2ccccc2Br)S(C)(=O)=O)cc1OC,0.67
11,COc1ccc(CN2C(CC(=O)O)c3ccccc3S2(=O)=O)cc1 (configuration not stated),0.676
12,CCOC(=O)C1C2COc3cc(OC)ccc3C2N2C(=O)N(c3cccc(F)c3)C(=O)[C@@]12C (some centres not stated),0.694 and 0.697 and 0.645
13,OCCNc1nc(Nc2ccc(Cl)c(Cl)c2)nc2ccccc12,0.392 (active)
14,COc1cc(C=NNC(=O)c2ccc3c(c2)OCCO3)c(Br)c(Br)c1O,0.727
15,O=C(O)c1csc(NN=Cc2ccc(Br)cc2)n1,0.677
16,O=C1CCCC(=NNC(=O)c2cc(NS(=O)(=O)c3cccs3)cc(NS(=O)(=O)c3cccs3)c2)C1,0.669
17,Cc1ccc(C2=[N+]([O-])C3(CCCCCC3=NNC(N)=S)N(O)C2(C)C)o1 (configuration not stated),0.771
18,S=c1[nH]nc(-c2ccncc2)n1N=Cc1ccccc1,0.705
19,CC(C)(C)c1[nH]c2ccccc2c1C=NO,0.683

# Source: PubChem BioAssay AID1053175 (ICCB-Longwood Screening Facility, Harvard Medical School, 2014)
